Screening data: PubChem, National Center for Advancing Translational Sciences (NCATS)
GLS inhibitor: inhibitors of human glutaminase (GLS) | O94925 | GLS enzymatic activity, qHTS titration | Potency, µM (series often up to 45.5 µM), hits mostly inhibitors | AID 624170 | 0.21% of 410,000 active
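Human kidney-isoform GLS in 45 mM KH2PO4 pH 8.2, 0.02% Tween-20, with compound, started with 1mM L-Glutamine (added stock). Glutamate oxidase/HRP/Amplex red coupled fluorescence read at start and after 30 min at RT.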
mIDH1 inhibitor: inhibitors of human mutant IDH1 R132H. IDH1-R132H enzyme, NADPH consumption, diaphorase/resazurin fluorescence. Potency, µM (highest dose often 76.6 µM), usual class: inhibitors. 0.093% of 390,000 active. O75874; also: nearly all actives have a fitted effect of over 65% in size
Target sequence (O75874 whole entry R132H, stated change not applied): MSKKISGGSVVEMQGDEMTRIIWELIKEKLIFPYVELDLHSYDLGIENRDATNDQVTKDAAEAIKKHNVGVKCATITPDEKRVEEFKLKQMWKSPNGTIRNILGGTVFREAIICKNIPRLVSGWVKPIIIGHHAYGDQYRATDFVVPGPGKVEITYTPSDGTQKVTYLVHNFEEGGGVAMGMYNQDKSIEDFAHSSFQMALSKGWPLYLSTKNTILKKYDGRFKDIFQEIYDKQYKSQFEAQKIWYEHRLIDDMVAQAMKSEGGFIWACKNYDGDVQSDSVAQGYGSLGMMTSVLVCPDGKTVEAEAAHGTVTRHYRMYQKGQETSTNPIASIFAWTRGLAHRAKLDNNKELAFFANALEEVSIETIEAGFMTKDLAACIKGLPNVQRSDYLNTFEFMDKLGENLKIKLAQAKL
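IDH1-R132H (0.5 ug/mL) preincubated 30 min with compound, then NADPH (0.016 mM) and alpha-KG (2 mM) added; 80 min at RT, pH 7.5. Remaining NADPH coupled via diaphorase/resazurin to fluorescence (540/590 nm); concentration-response curves normalized to no-enzyme control.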
TrxR1 substrate: is turned over as a substrate by rat TrxR1; O89049; purified TrxR1 substrate turnover, NADPH consumption readout; Potency, µM (top dose mostly 114 µM); 0.01% of 390,000 active; also: nearly all actives have a fitted effect of over 50% in size
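Rat TrxR1, dispensed at 90 nM, was prereduced with 400 uM NADPH (final) for 5 min at ~22 deg C, then incubated with compound 15 min before 400 uM selenite. A first-read NADPH fluorescence drop versus no-compound background flagged substrates.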
TrxR1 inh: blocks rat thioredoxin reductase 1; O89049; recombinant rTrxR1, NADPH fluorescence consumption, selenite substrate; Potency, µM (highest dose often 114 µM), most hits filed as inhibitors; 1% of 390,000 active; also: nearly all actives have a fitted effect of over 65% in size
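Rat TrxR1 (90 nM in the dispensed reagent) was pre-reduced with 400 uM NADPH for 5 min at room temperature, then incubated with compound for 15 min. After 400 uM selenite was added, NADPH fluorescence (Ex 340/Em 450 nm) was followed for 8 min.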
Of the large screens only hits and unclear results are named; the others gave an inactive call; ! = not active in a repeat. This is a sample that favours compounds with a hit; in the whole collection about 1.2% have one here. Calls follow the shape of the dose curve; as a rule, active = well fitted curve in the direction sought with a large enough effect; inconclusive = small, poorly fitted or top-dose-only effect, or another doubt; inactive = no such curve, though single readings can be large; an effect the other way counts as inactive or inconclusive.

CCOc1ccc(S(=O)(=O)N2CCOCC2)cc1NC(=O)CCN1C(=O)NC2(CCCC2)C1=O	none (no result: TrxR1 substrate, TrxR1 inh)
O=C(c1ccc2nc(-c3ccco3)c(-c3ccco3)nc2c1)N1CCN(c2ccccc2)CC1	TrxR1 inh inconclusive
COc1ccc(C#Cc2c(-c3ccccc3)n(-c3ccccc3)c3ccc(CO)cc23)cc1	TrxR1 inh 35.5µM
CN(Cc1ccccc1)C(=O)c1ccccc1C(=O)OCC(=O)N(Cc1ccccc1)C(C)(C)C	none
COc1ccc(NC(=O)c2c(NCc3ccc(C)o3)sc3c2CCCCC3)c(OC)c1	TrxR1 inh 20µM
NC(=O)C1CCN(C2=C(NS(=O)(=O)c3ccc(Cl)cc3)C(=O)c3ccccc3C2=O)CC1	TrxR1 inh 20µM
CCN(CC)c1ccc(NC(=S)NC(=O)c2cccs2)cc1	TrxR1 inh 79.4µM
COC(=O)Cn1c(=NC(=O)CCS(=O)(=O)c2ccccc2)sc2c(OC)ccc(OC)c21	TrxR1 inh 28µM
Cc1cc(NC(=O)CSc2nc(Cc3ccc(O)cc3)c(C)[nH]2)no1	TrxR1 inh 16µM
O=C(N/N=C/c1ccc(O)c(O)c1)c1cccc(S(=O)(=O)N2CCCCC2)c1	GLS inhibitor 7.1µM
CN(CC(=O)Nc1ccc(N2CCOCC2)cc1)Cc1c(O)ccc2ccccc12	TrxR1 inh 4µM
CC1=C(C(=O)Nc2ccccc2)C(c2ccc[nH]2)n2ncnc2N1 (stereo not drawn)	GLS inhibitor inconclusive, TrxR1 inh 39.8µM! (no result: mIDH1 inhibitor)
COc1cc(CN2CCN(C(=O)c3cccc4ccccc34)CC2)cc(OC)c1O	TrxR1 inh 50µM
Cc1ccc(CN(C)C(=O)c2cccc(S(=O)(=O)N3CCCC3)c2)o1	TrxR1 inh 40µM
COc1ccc(Br)cc1/C=N/N1C(=O)CSC1=S	GLS inhibitor 20µM, TrxR1 inh inconclusive
COC(=O)c1cc(OC)c(OC)cc1NC(=S)NC(=O)c1ccco1	TrxR1 inh 14.1µM
O=C(/C=C/c1ccccc1)Nc1cccc(C(=O)NCCCCc2ccccc2)c1	none
COc1ccccc1N(C(=O)c1snc(C(N)=O)c1N)C(C(=O)NC1CCCC1)c1ccco1 (stereo not drawn)	none
N=C(N)SCc1ncccc1O	TrxR1 inh 32µM
O=C(CCCN1C(=O)/C(=C\c2cccs2)SC1=S)Nc1ccc(O)cc1C(=O)O	none
CN(C)c1ccc(C2CCc3ccccc3N2C(=O)c2ccccc2)cc1 (stereo not drawn)	none (no result: GLS inhibitor, mIDH1 inhibitor)
CN(C)S(=O)(=O)c1cccc(NC(=S)Nc2cccc3cnccc23)c1	TrxR1 inh 39.8µM
CC(C)(C)c1ccc(C(=O)Nc2ccc(C=C(C#N)C#N)cc2)cc1	TrxR1 inh 3.2µM
O=C(O)c1ccc2nc(-c3ccco3)c(-c3ccco3)nc2c1	GLS inhibitor 7.08µM, TrxR1 inh 2.24µM
CN(C)c1ccc(C(CNC(=O)c2ccccc2)N2CCc3ccccc32)cc1 (stereo not drawn)	none
CCCCN1C(=O)C(CC(=O)NCc2cccs2)CC(C(=O)N(CC)CC)=C1C (stereo not drawn)	none (no result: TrxR1 substrate, TrxR1 inh)
Cc1nc([N+](=O)[O-])c(Br)n1CC(=O)c1ccc(Br)cc1	TrxR1 inh 11µM
CCN(CC)c1ccc(NC(=O)C2CCCN(S(=O)(=O)c3ccc4c(c3)oc(=O)n4C)C2)c(C)c1 (stereo not drawn)	none
CCC(C)NC(=O)c1ccc2nc(Cc3ccccc3)oc2c1 (stereo not drawn)	GLS inhibitor inconclusive
COc1ccc(-c2cn3nc(N4CCCC(C(=O)NCc5ccccc5C)C4)sc3n2)cc1 (stereo not drawn)	none
CCCCn1c(/C=C/c2ccco2)nc2ccccc21	TrxR1 inh 50.1µM
Cc1ccccc1Oc1cc(-n2ncc(Cl)c(Cl)c2=O)ncn1	TrxR1 inh 0.79µM
CCOC(=O)c1ccc(NC(=O)CSc2nccn2Cc2ccc(OC)cc2)cc1	none
Cc1cc(C)c(S(=O)(=O)c2ccccc2C)c(Cl)n1	GLS inhibitor 13µM
O=C(CSc1nnc(-c2cccs2)o1)Oc1ccccc1Cl	none
CCCS(=O)(=O)c1c(S(=O)(=O)CCC)c2c(C)cccn2c1C(=O)OC	TrxR1 inh 25.1µM
Cc1[nH]c(=O)[nH]c(=S)c1C(=O)Nc1ccc(Cl)c(Cl)c1	GLS inhibitor 1.78µM
O=C(CCN1CCc2ccccc2CC1)c1ccc2c(c1)OCCO2	TrxR1 inh 0.32µM
CCCCCCCCCCCCCCCCCCOP(=O)([O-])OC1CC[N+](C)(C)CC1	none (no result: mIDH1 inhibitor, TrxR1 substrate, TrxR1 inh)
COCCn1c(=NC(=O)CCS(=O)(=O)c2ccccc2)sc2cc(C)ccc21	TrxR1 inh 40µM
Cc1ccc(S(=O)(=O)c2c(C)cc(C)nc2Cl)cc1	GLS inhibitor 11µM
